HMGR II inh – inhibitors of class II HMG-CoA reductase from Enterococcus faecalis. purified E. faecalis HMGR, NADPH absorbance 340 nm kinetic. inhibition, % at 10 µM. 190,000 tested, 0.41% active. AID 1066;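 active = inhibition above a set limit, the median over all tested compounds plus 3 SD, cut at about 9.5% in these data; inconclusive = no clear call, values can overlap the other calls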;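 also: enzyme runs in reverse so mevalonate oxidation gives rising NADPH absorbance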
Calpain2 inh – inhibitors of pig calpain II; purified calpain II, fluorogenic peptide substrate, 30 min; inhibition, % at 16 µM; 220,000 tested, 0.37% active;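 active = inhibition above about 50%, limit read from the data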
Arbovirus anti – antivirals against arbovirus infection; AID 1251; arbovirus infection cell-based antiviral screen; inhibition, % at 10 µM; 200,000 tested, 0.37% active; in the data active = inhibition above about 30%
ROMK primary – modulators of human ROMK potassium channel; Tet-inducible ROMK, thallium flux fluorescence; actives lie on both sides; 130,000 tested, 2% active; B-score at 10 µM; P48048;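 active = signal ratio slope over the read window, or its plate-corrected B-score, at least 3 SD from the plate mean, either direction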;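 also: B-score of the F/F0 ratio slope over 7 to 12 s after thallium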
Target sequence (P48048 whole entry, looked up): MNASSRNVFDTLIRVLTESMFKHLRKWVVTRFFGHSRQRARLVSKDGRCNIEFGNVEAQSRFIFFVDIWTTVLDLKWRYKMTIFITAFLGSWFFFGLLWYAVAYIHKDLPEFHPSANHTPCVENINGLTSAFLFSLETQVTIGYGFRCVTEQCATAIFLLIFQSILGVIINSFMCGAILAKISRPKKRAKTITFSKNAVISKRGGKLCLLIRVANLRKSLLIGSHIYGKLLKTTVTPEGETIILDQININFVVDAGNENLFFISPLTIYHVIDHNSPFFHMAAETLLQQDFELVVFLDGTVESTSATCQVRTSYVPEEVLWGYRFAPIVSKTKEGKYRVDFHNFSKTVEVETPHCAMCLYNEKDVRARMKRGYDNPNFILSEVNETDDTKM
HSV replic up – HSV replication enhancement. maximum fold increase. HSV replication augmentation in cells, fold increase. 220,000 tested, 0.005% active; in the data active = maximum fold increase above about 1.5; inconclusive = no clear call, values can overlap the other calls; tested in PC3 cells
A number is an active result; – = inactive; ? = inconclusive; · = no result given; + = active, no number. Compounds with a hit are over-represented: about 2.1% of the library has one in this group of screens.

SMILES	HMGR II inh	Calpain2 inh	Arbovirus anti	ROMK primary	HSV replic up
CC1CN(C(=O)CSc2nnc(-c3ccc(Cl)cc3)n2C)CC(C)O1 (configuration not stated)	12.2	–	–	·	–
Cc1nnc(SCc2ccc([N+](=O)[O-])cc2)o1	–	–	–	–	–
CC1=C(C(=O)Nc2ccccc2C)C(c2ccc(C)o2)NC(=S)N1 (configuration not stated)	–	–	–	–	–
O=C(CCl)N=c1sccn1Cc1ccccc1Cl	·	–	·	·	–
CCc1cc2c3c(c1)/C(=C1/SC(N)=NC1=O)C(=O)N3C(C)(C)C=C2C	–	–	–	–	–
CCOC(=O)c1c(C)oc2c1c(C=NCC1CCCO1)c(O)c1ccccc12 (configuration not stated)	–	–	–	–	·
Cn1c2ccccc2c2nnc(SCC(=O)NCc3ccoc3)nc21	–	–	–	–	–
Cc1cccc(NC(=O)NCc2ccc3[nH]c(C)cc3c2)c1	–	97	–	–	–
O=C(CCn1c2c(c3ccccc31)CCCC2)NNC(=O)c1ccccc1[N+](=O)[O-]	–	–	–	·	–
CN(CC(=O)Nc1ccncc1)S(=O)(=O)c1ccc(Br)cc1	–	–	–	·	–
O=C(c1cccc(C(F)(F)F)c1)C1CCCN(C(=O)CCn2cnnn2)C1 (configuration not stated)	·	–	·	·	–
O=C(Nc1nnc(C2CC2)s1)c1cc([N+](=O)[O-])ccc1N1CCCCC1	–	–	–	–	–
COc1cc([N+](=O)[O-])ccc1-c1ccc(/C=N/NC(=O)c2ccccc2O)o1	·	53.5	·	–	–
COC(=O)c1cc(C)[nH]c2c(C)cc3nc4ccccc4c3c12	·	–	·	·	–
NC(=O)Cn1nnc(-c2ccc(NC(=O)c3ccc(F)cc3)cc2)n1	–	–	–	–	–
CCc1ccc2nc(NC(=O)c3ccc(N4C(=O)CCC4=O)cc3)sc2c1	·	–	·	·	–
O=S(=O)(N/N=C1/CCCc2ccccc21)c1ccc(Br)cc1	–	–	–	-3.7	–
Cc1ccc(NC(=O)c2c(O)c3ccccc3n(C)c2=O)nc1	–	–	33	·	–
C/C(=N\O)C(=O)NCCCn1ccnc1	–	–	–	2.14	–
COc1ccc(C2NCCc3c2[nH]c2ccccc32)cc1COc1ccc(F)cc1 (configuration not stated)	–	–	–	–	–
CC(=O)N1CCc2ccc(S(=O)(=O)N3CCc4ccccc43)cc21	–	–	–	–	–
COc1ccccc1C/C(N)=N/OC(=O)c1ccc(C)c([N+](=O)[O-])c1	–	–	–	·	–
O=C(O)/C=C/C(=O)OC1CC2CCC1C2 (configuration not stated)	·	–	·	–	–
Cc1cccc(S(=O)(=O)Nc2nc3ccccc3nc2NCc2ccco2)c1	–	–	32.8	·	·
O=C1S/C(=C\c2ccc(O)c([N+](=O)[O-])c2)C(=O)N1c1ccccc1Cl	–	–	–	-3.56	–
SMILES	HMGR II inh	Calpain2 inh	Arbovirus anti	ROMK primary	HSV replic up
O=C(CCC1CCCCC1)Nc1ccc(C(=O)c2ccncc2)cc1	–	51.4	–	–	–
CCC(C)(c1nnnn1-c1c(C)cccc1C)N(N=O)c1ccccc1Cl (configuration not stated)	–	–	–	·	–
O=C(NCc1cccnc1)c1ccc2c(=O)n(CCCN3CCCC3=O)c(=S)[nH]c2c1	–	84	–	·	–
O=C(CNc1ccc(Br)cc1)c1ccc(O)cc1	–	–	–	–	–
O=[N+]([O-])c1cccc(P(=O)(O)c2cccc([N+](=O)[O-])c2)c1	·	–	·	–	–
Cc1cccc(C2Nc3ccccc3C(=O)N2c2ccc(F)cc2)n1 (configuration not stated)	9.8	–	–	–	–
O=C(N/N=C/c1ccco1)c1cc(-c2cccc3ccccc23)n[nH]1	–	–	–	·	–
CCOC(=O)c1ccc2ncc(C(=O)OCC)c(NCc3ccco3)c2c1	–	–	–	3.26	–
Cc1ccc(S(=O)(=O)c2c(N)n(Cc3ccco3)c3nc4ccccc4nc23)cc1	–	–	–	–	·
Cc1ccc(NC(=S)NC(C)CCc2ccccc2)cc1C (configuration not stated)	–	63.7	–	–	–
N#C/C(=C\c1ccc(N2CCOCC2)o1)c1nc2ccccc2[nH]1	–	–	–	·	?
CN1C(=O)C(O)(CC(=O)/C=C\c2ccc3c(c2)OCO3)c2ccccc21 (configuration not stated)	10.6	–	–	–	–
O=C1NCCCC1C(=O)Nc1ccccc1C(F)(F)F (configuration not stated)	+	–	–	·	–
NC(=O)c1ccccc1NC(=O)Nc1ccc(F)c(Cl)c1	–	–	–	–	–
